# Measured values as given in PubChem BioAssay (NCATS).
# Several values for one entry are separate records, joined by “and”; a condition that tells them apart may be missing. Equal values may be shown once. Inconclusive results are not listed. A number with no mark means an inactive call. Activity calls are given as the source filed them. Unless noted, the call rests on the fitted dose curve.
# Assays:
# [1] = AP1 Signaling Pathway (AID 357; active means well fitted curve in either direction with a large enough effect, not every such curve was filed as active;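 further: ME-180 reporter cells stimulated with EGF at its EC50 level; on the % scale 0 is the no-effect control and ±100 the full control effect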); conditions: ME-180 AP-1-bla reporter, EGF-induced, beta-lactamase ratio, 5 h; at 38 µM (top of the series)
# Procedure, shortened: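 Beta-lactamase reporter under AP-1 response element, ME-180 background. Stimulus: EC50 EGF. Compound exposure 5 h, 37 °C. Detection: CCF4, 2.5 h RT, 460/530 nm. Values: AC50 from titration.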
# [2] = molecular target: Cytochrome P450 1A2 (Homo sapiens) (UniProt P05177); assay: p450-cyp1a2 (AID 410); conditions: recombinant CYP1A2, luciferin-ME demethylation, luminescence; series mostly up to 57 µM;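 further: -100% = full effect of reference inhibitor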
# Cytochrome P450 1A2 (Homo sapiens), sequence (P05177 whole entry, looked up): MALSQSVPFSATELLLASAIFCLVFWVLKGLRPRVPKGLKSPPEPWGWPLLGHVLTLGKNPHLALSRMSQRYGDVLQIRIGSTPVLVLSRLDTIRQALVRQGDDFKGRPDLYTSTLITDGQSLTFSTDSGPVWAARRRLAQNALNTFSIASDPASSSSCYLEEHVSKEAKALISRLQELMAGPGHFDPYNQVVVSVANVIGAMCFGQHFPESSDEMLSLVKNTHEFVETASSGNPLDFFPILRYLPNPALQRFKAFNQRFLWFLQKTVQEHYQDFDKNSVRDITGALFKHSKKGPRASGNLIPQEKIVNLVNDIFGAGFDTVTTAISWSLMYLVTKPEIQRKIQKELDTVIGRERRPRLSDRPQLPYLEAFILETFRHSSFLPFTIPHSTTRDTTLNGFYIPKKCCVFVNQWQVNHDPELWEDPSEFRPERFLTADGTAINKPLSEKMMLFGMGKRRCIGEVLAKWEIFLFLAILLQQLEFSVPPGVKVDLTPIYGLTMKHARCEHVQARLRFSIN
# Procedure, shortened: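 Read-out is luminescence from luciferin produced by CYP1A2 demethylation of Luciferin-ME (100uM, at Km). Detection reagent stopped the 60 min NADPH-dependent reaction; signals were normalized to 57 uM furafylline.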
# [3] = Stat Signaling Pathway (AID 446; active means well fitted curve in either direction with a large enough effect, not every such curve was filed as active;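 further: ME-180 cervical cancer cells given 40 pM IL-6 alongside compound; SIE-controlled beta-lactamase reporter measured as 460/530 nm FRET emission ratio; on the % scale 0 is the no-effect control and ±100 the full control effect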); conditions: ME-180 (cervical carcinoma) SIE beta-lactamase reporter, IL-6 stimulated, 5 h; at 38 µM (top of the series)
# Procedure, shortened: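 Emission at 460 and 530 nm (excitation 405 nm) reports SIE-controlled beta-lactamase in ME-180 cells. Cells received compound with 40 pM IL-6 for 5 hrs at 37 C; data scaled between 300 pM IL-6 and 125 nM JAK-inhibitor controls.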
# [4] = NFAT Signaling Pathway (AID 444; active means well fitted curve in either direction with a large enough effect, not every such curve was filed as active;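 further: carbachol stimulus at about its EC50 of 1 µM final; on the % scale 0 is the no-effect control and ±100 the full control effect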); conditions: Jurkat NFAT-bla M1, carbachol, beta-lactamase ratio, 5 h; at 38 µM (top of the series)
# Procedure, shortened: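 Read-out: CCF4 FRET ratio (460 nm/530 nm) after 1 h RT dye loading, used for %activity and AC50 from titration series. Cells: Jurkat NFAT-β-lactamase/M1 line, treated with compound plus 1 uM carbachol for 5 h, 37 °C.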
# [5] = Cell Viability - BJ (AID 421); conditions: BJ fibroblast viability, qHTS;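 further: potency means the concentration at half of the fitted maximal effect; cells exposed to compound for 40 hours at 37 °C before readout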
# Procedure, shortened: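 Cytotoxicity in human BJ foreskin fibroblasts is scored as loss of cellular ATP after a 40-hour exposure, measured by luciferase luminescence. Controls are DMSO and 100 uM tamoxifen.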
# [6] = Cell Viability - Jurkat (AID 426;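 active means dose-dependent loss of cell ATP signal giving a full or clear fitted curve, ranked by lower potency value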;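 further: potency means the concentration at half of the fitted maximal effect; cells exposed to compound for 40 hours at 37 °C before ATP read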); conditions: qHTS
# Procedure, shortened: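 Cytotoxicity was scored as loss of cellular ATP, measured by luciferase-based luminescence, in Jurkat clone E6-1 cells after 40 h compound treatment; tamoxifen and doxorubicin served as positive controls.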
# [7] = Cell Viability - Hek293 (AID 427;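 active means compounds whose dose-response curve shows a full or clear partial loss of cell viability, called from curve shape rather than a numeric limit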;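 further: potency means the concentration at half of the fitted maximal effect; cells exposed to compound for 40 hours at 37 °C before reading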); conditions: qHTS
# Procedure, shortened: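 qHTS, human embryonic kidney (adenovirus-transformed) cells; 40 hr cpd, 37 °C; CellTiter-Glo ATP luminescence. Norm: DMSO = 0, 100 uM tamoxifen = 100% inhibition. Hill-fit AC50.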
# [8] = Cell Viability - MRC5 (AID 434); conditions: MRC5 lung fibroblast viability, qHTS;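 further: potency means the concentration at half of the fitted maximal effect; cells exposed to compound for 40 hours at 37 °C; potency reflects cytotoxicity seen as loss of intracellular ATP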
# Procedure, shortened: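 AC50 values come from Hill-equation fits of intracellular ATP loss, measured by CellTiter-Glo luminescence. Normal lung fibroblasts (MRC5) had 40 hr compound treatment at 37 C, normalized between DMSO and 100 uM tamoxifen.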
# [9] = Cell Viability - HepG2 (AID 433); conditions: qHTS;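 further: potency means the concentration at half of the fitted maximal effect; cells exposed to compound for 40 hours; potency for ATP loss meaning cytotoxicity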
# Procedure, shortened: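 HepG2 cells, 1500 per well, treated 40 hr at 37 °C in complete medium; viability from intracellular ATP by CellTiter-Glo luminescence. Normalized to DMSO and 100 uM tamoxifen; AC50 from Hill fit of qHTS concentration-response.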
# [10] = Cell Viability - SK-N-SH (AID 435); conditions: SK-N-SH neuroblastoma cell viability qHTS;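 further: potency means the concentration at half of the fitted maximal effect; compound exposure lasted 40 h at 37 °C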
# Procedure, shortened: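 SK-N-SH neuroblastoma cells (1500/well) treated 40 h at 37 °C in complete medium; viability read as cellular ATP by CellTiter-Glo luminescence. Normalized to DMSO and 100 uM tamoxifen; AC50 from Hill fits of qHTS concentration-response.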
SMILES,"activity change, negative = inhibition [1]",Potency [2],"activity, negative = inhibition [3]","activity change, negative = inhibition [4] [%]",Potency [5],Potency [6],Potency [7],Potency [8],Potency [9],Potency [10]
CCCN(CCC)[C@@H]1CCc2ccc(O)cc2C1,4.4% and -2.26%,inactive,-20.3% and 11.5%,–,–,–,–,–,–,–
CNCCc1ccc(O)c(O)c1,-12.9%,–,-23.7%,4.43,–,–,–,–,–,–
Nc1ccc(Cl)cc1N,–,–,–,–,> 92 µM,4.05 µM (active),> 92 µM,> 92 µM,–,–
CCCCC(CC)COC(=O)c1ccccc1C(=O)OCC(CC)CCCC (stereo not drawn),–,–,–,–,> 92 µM,> 92 µM,> 92 µM,> 92 µM,> 92 µM,> 92 µM
CN(C)NC(=O)CCC(=O)O,–,–,–,–,> 92 µM,> 92 µM,> 92 µM,> 92 µM,> 92 µM,> 92 µM
CC(C)(O)C(=O)Nc1ccc([N+](=O)[O-])c(C(F)(F)F)c1,–,–,–,–,> 92 µM,> 92 µM,> 92 µM,> 92 µM,> 92 µM,> 92 µM
CCOCCOC(C)=O,–,–,–,–,> 92 µM,> 92 µM,> 92 µM,> 92 µM,> 92 µM,> 92 µM
c1cc2ccc3cccc4ccc(c1)c2c34,–,–,–,–,> 92 µM,> 92 µM,> 92 µM,> 92 µM,> 92 µM,> 92 µM
O=C(O)C(Cl)Cl,–,–,–,–,> 92 µM,> 92 µM,> 92 µM,> 92 µM,> 92 µM,> 92 µM
OCCCBr,–,–,–,–,> 92 µM,> 92 µM,> 92 µM,> 92 µM,> 92 µM,> 92 µM
O=C(O)COc1ccccc1,–,–,–,–,> 92 µM,> 92 µM,> 92 µM,> 92 µM,> 92 µM,> 92 µM
C1CCC(NC2CCCCC2)CC1,–,–,–,–,> 92 µM,> 92 µM,> 92 µM,> 92 µM,> 92 µM,> 92 µM
CCCCCCCCc1ccc(O)cc1,–,–,–,–,> 92 µM,> 92 µM,> 92 µM,> 92 µM,> 92 µM,> 92 µM
COC(C)(C)CCCC(C)C/C=C/C(C)=C/C(=O)OC(C)C (stereo not drawn),–,–,–,–,> 92 µM,> 92 µM,> 92 µM,> 92 µM,> 92 µM,> 92 µM
CC(=O)[O][Hg][c]1ccccc1,–,–,–,–,5.56 µM (active),0.47 µM (active),2.24 µM (active),10.9 µM (active),25.1 µM (active),2.17 µM (active)
Nc1ccc(Sc2ccc(N)cc2)cc1,–,–,–,–,> 92 µM,> 92 µM,> 92 µM,> 92 µM,> 92 µM,> 92 µM
CCCCOC(=O)c1ccccc1C(=O)OCc1ccccc1,–,–,–,–,> 92 µM,> 92 µM,> 92 µM,> 92 µM,> 92 µM,> 92 µM
O=[N+]([O-])c1cc([N+](=O)[O-])c2ccccc2c1,–,–,–,–,> 92 µM,> 92 µM,> 92 µM,> 92 µM,> 92 µM,> 92 µM
Cc1c(C(=O)c2cccc3ccccc23)c2cccc3c2n1[C@H](CN1CCOCC1)CO3,–,–,–,-21.8,–,–,–,–,–,–
O=[N+]([O-])c1c(Cl)c(Cl)cc(Cl)c1Cl,–,–,–,–,> 92 µM,> 92 µM,> 92 µM,> 92 µM,> 92 µM,> 92 µM
O=[N+]([O-])c1c2ccccc2cc2ccccc12,–,–,–,–,> 92 µM,> 92 µM,> 92 µM,> 92 µM,> 92 µM,> 92 µM
